ALOX12 inh – inhibitors of human 12S-lipoxygenase ALOX12 | AID 1671190 | purified 12hLO, xylenol orange hydroperoxide absorbance | P18054 | actives 1.1% (n = 580,000) | Potency, µM (doses to about 108 µM), inactives show top-dose activity change, negative = inhibition, actives largely listed as inhibitors; also: potency is read from the fitted curve at half-maximal effect
Target sequence (P18054 whole entry, looked up): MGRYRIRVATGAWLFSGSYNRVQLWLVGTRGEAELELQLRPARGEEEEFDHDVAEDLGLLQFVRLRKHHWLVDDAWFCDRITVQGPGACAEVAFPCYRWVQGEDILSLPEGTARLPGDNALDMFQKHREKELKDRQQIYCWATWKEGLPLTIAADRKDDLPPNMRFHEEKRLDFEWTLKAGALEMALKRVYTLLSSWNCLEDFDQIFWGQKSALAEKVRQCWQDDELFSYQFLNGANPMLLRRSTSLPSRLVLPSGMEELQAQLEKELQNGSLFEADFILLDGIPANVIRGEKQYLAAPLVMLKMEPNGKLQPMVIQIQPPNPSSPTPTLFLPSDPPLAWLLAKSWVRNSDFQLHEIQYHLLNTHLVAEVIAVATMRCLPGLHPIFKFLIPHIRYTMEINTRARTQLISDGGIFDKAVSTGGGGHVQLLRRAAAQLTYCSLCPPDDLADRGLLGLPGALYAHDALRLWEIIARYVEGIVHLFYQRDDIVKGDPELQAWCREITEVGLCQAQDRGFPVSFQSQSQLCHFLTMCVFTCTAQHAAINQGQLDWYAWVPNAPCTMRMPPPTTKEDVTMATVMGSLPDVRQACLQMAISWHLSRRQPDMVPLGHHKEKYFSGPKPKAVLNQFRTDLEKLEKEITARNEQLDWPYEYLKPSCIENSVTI
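Hydroperoxide product was detected by ferrous iron/xylenol orange as the 573 to 405 nm absorbance ratio. Arachidonic acid at 40 uM (final) was turned over for 30 min at room temperature by 150 nM human 12hLO, pH 7.0 Hepes buffer, after 15 min compound preincubation.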
HT1080-NT tox – kills 2HG-producing HT-1080-NT fibrosarcoma cells; HT-1080-NT fibrosarcoma viability, CellTiter-Glo ATP luminescence, 48 h; AID 686970; Potency, µM (titrated, usually from 46.1 µM), for inactives: top-dose activity, negative = less viability, usual class: cytotoxic; actives 1.6% (n = 360,000);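 also: NT is the 2HG producing partner of a matched IDH1 knockdown line; potency is read from the fitted curve at half-maximal effect; 0% = DMSO-treated cells and -100% = media-only wells without cells; nearly all actives have a fitted effect of over 55% in size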
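Toxicity toward the 2HG-producing NT line was scored as %Activity, normalised to DMSO and no-cell wells, from CellTiter-Glo luminescence after 48 hours' treatment.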
DT40 TDP1 no CPT – qHTS for Inhibitors of human tyrosyl-DNA phosphodiesterase 1 (TDP1): qHTS in cells in absence of CPT; DT40 Tdp1-/- hTDP1 cells, no CPT, ATP luminescence, 48 h; Potency, µM (titrated, usually from 46.2 µM), for inactives: at the top dose activity change, negative = growth inhibition, hits mostly inhibitors; actives 15% (n = 420,000); AID 686978, 2013; also: potency is read from the fitted curve at half-maximal effect; nearly all actives have a fitted effect of over 55% in size
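Cells were dispensed at 400 per well, compounds added by pin tool, plates incubated ≥48 hr at 37 °C, then CellTiter-Glo added for 30 min at room temperature before luminescence reading. Line: DT40 Tdp1-/- complemented with hTDP1; camptothecin omitted.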
DT40 TDP1 CPT – growth inhibition of DT40 Tdp1-/-;hTDP1 cells with camptothecin (screen for TDP1 inhibitors). chicken DT40 Tdp1-/-;hTDP1 cells + 20 nM CPT, ATP luminescence, 48 h. Potency, µM (highest dose often 46.2 µM), for inactives: at the top dose activity change, negative = growth inhibition, usual class: inhibitors. actives 12% (n = 420,000). AID 686979; also: potency is read from the fitted curve at half-maximal effect; nearly all actives have a fitted effect of over 55% in size
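Cell growth measured by CellTiter-Glo luminescence after a minimum 48 h, 37 C compound exposure with 20 nM CPT in Tdp1-knockout DT40 cells stably expressing hTDP1, seeded 400/well; qHTS titration format.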
IL-1B inflam inh – inhibitors of inflammasome signaling (IL-1 beta secretion); actives 4.7% (n = 360,000); activity change, % at 57.5 µM; AID 743279; THP-1 LPS/ATP IL-1B secretion, AlphaLISA, 16 h; stronger effect = lower value; in the data active = activity change below about -50%; inconclusive = mostly about -30% to -49%
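Secreted IL-1B measured by AlphaLISA bead assay after 16 h compound exposure of THP-1 cells; compounds (final up to 57.5 uM) added 1 h before LPS (250 ng/mL) and ATP (1.25 mM) stimulation; lower signal means less secretion.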
HT1080 IDH1KD tx – kills HT-1080 cells with IDH1 knockdown | HT-1080 IDH1 knockdown viability, ATP luminescence, 48 h | Potency, µM (titrated, usually from 46.1 µM), for the others: at the highest dose activity, negative = toxicity, usual class: cytotoxic | actives 2% (n = 360,000) | AID 686971;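 also: potency is read from the fitted curve at half-maximal effect; 0% = DMSO wells and -100% = cell-free medium wells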
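Knockdown cells (IDH1KD HT-1080) received compounds 2 h after plating at 750 cells/well and were kept 48 h at 37 °C in 5% FBS RPMI. A CellTiter-Glo luminescence read gave % activity for curve fitting.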
Active calls of the source: *; ? = inconclusive; nt = no result shown; [ ] = dose if it differs, or a comment. The sample as a whole holds a higher share of hits than the screen did. Unless noted, calls follow the shape of the dose curve; as a rule, active = well fitted curve in the direction sought with a large enough effect; inconclusive = small, poorly fitted or top-dose-only effect, or another doubt; inactive = no such curve, though single readings can be large; an effect the other way counts as inactive or inconclusive. Unless noted, % is scaled to controls: 0 for no effect and ±100 for the full control effect.

SMILES	ALOX12 inh	HT1080-NT tox	DT40 TDP1 no CPT	DT40 TDP1 CPT	IL-1B inflam inh	HT1080 IDH1KD tx
Cc1csc(/C(C#N)=C\c2ccccc2OC(F)F)n1	-1%	nt	nt	nt	nt	nt
N#Cc1ccccc1Sc1ccccc1C(=O)N1CCOCC1	4%	13%	-10%	-5%	10	17%
CCOc1ccc(C(=O)Nc2ccc(-c3nc4cc(C(C)C)ccc4o3)cc2)cc1Cl	-1%	nt	?	?	nt	nt
COc1ccc(Oc2ncc3nc(CCc4ccccc4)c(=O)n(CCC#N)c3n2)cc1	0%	nt	23µM*	?	nt	nt
COC[C@@H]1CN(c2cnccn2)C[C@H]1C(=O)Nc1ccc(OC)nc1	120%	nt	nt	nt	nt	nt
CC12CCC(=O)N1C(C(=O)Nc1ccc(Cl)c(Cl)c1)CS2 (stereo not given)	?	-15%	-26%	14%	-50*	-20%
Cc1ccc(NC(=O)CSC2=Nc3ccccc3C3CC=NN23)c(C)c1 (stereo not given)	?	9%	21µM*	21µM*	11	-3%
COc1ccccc1CC(=O)N1CCN(c2cccc(C(F)(F)F)c2)CC1	?	?	13µM*	23µM*	-5	-16%
Cc1csc(NC(=O)Cc2coc3cc(C)c(C(C)C)cc23)n1	?	?	16µM*	13µM*	?	23µM*
COc1ccc(OCC(=O)N(Cc2cccs2)c2ccc(OC)cc2)cc1	0%	nt	23µM*	16µM*	nt	nt
CCOC(=O)c1c(-c2cccs2)csc1NC(=O)CN1CCOCC1	39%	-19%	21µM*	?	-17	-27%
Cc1nn(-c2ccccc2)c(Oc2ccc(F)cc2F)c1CCC(=O)N1CCSCC1	2%	nt	nt	nt	nt	nt
O=C(CSc1nnnn1-c1ccc2c(c1)OCO2)NCc1ccccc1	-2%	?	15µM*	15µM*	86	13µM*
Cc1ccc(NC(=O)C(C)N2CCCc3ccccc32)cc1S(=O)(=O)N1CCOCC1 (stereo not given)	?	-1%	6.5µM*	-88%	-7	-5%
Cc1cccc(CN2C(=O)N/C(=C/c3cc(C)n(-c4cc(C)ccn4)c3C)C2=O)c1	nt	-11%	23µM*	?	-58*	-11%
O=C(c1nc(-c2ccc(Cl)cc2)n2c1CCCCC2)N1CCN(c2ccc(F)cc2)CC1	-18%	nt	10µM*	23µM*	nt	nt
O=C(N/N=C/c1cccs1)c1cccc(S(=O)(=O)Nc2ccc(Cl)cc2)c1	-17%	12µM*	?	?	0	16µM*
COc1ccc(CNC(=O)c2ccc3nc(C)c(N(C)Cc4ccc(NC(C)=O)cc4)n3c2)cc1	0%	11%	16µM*	13µM*	-7	6%
CC(C)c1noc(CC2CCN(C(=O)c3cc4ccccc4[nH]3)CC2)n1	10%	nt	nt	nt	nt	nt
COCCCNc1nc2c(c(=O)[nH]c(=O)n2C)n1CC(O)COc1ccccc1C (stereo not given)	1%	-5%	-26%	-18%	9	-3%
O=c1oc(CCCO)cc2ccc(C#CC3(O)CCCCC3)cc12	18%	-4%	18µM*	?	26	2%
COC(=O)c1cc(CSC(=N)N)ccc1OCCC(C)C	?	?	23µM*	?	-85*	?
CC(C)CNC(=O)c1ccc(COc2ccc(Cl)cc2Cl)o1	0%	-1%	21µM*	15µM*	?	-7%
CNc1ccccc1C(=O)OCC(=O)c1ccccc1	nt	19%	-3%	-20%	2	6%
CCOc1ccccc1CNC(=O)c1cc2sc(C)c(CN3CCOCC3)c2[nH]1	-5%	nt	nt	nt	nt	nt
SMILES	ALOX12 inh	HT1080-NT tox	DT40 TDP1 no CPT	DT40 TDP1 CPT	IL-1B inflam inh	HT1080 IDH1KD tx
CC[n+]1ccc(/C=C/c2c[nH]c3ccccc23)cc1	?	?	2.1µM*	2.3µM*	0	-28%
O=C(NN1C(=O)NC2(CCCCC2)C1=O)c1ccc(-c2ccccc2Cl)o1	5%	2%	-29%	?	?	-13%
Cn1cc(C(=O)NCC2CN(Cc3ccccc3)CC23CN(c2ccccc2)C3)cn1 (stereo not given)	2%[176 µM]	nt	nt	nt	nt	nt
COc1ccc(-n2nc([N+](=O)[O-])c(=NCCc3ccc(OC)c(OC)c3)n2O)cc1	-6%	-12%	21µM*	15µM*	?	-16%
COc1ccc(C)cc1-n1[nH]nnc1=S	?	7%	8%	-2%	5	11%
COC(=O)c1ccc(CNCC(=O)Nc2ccc(C(=O)OC)cc2)cc1	0%	0%	10%	?	19	-2%
COc1ccc(NC(=O)CCCc2nnc3n(CCC(C)C)c(=O)c4sccc4n23)cc1Cl	?	nt	21µM*	?	nt	nt
COCCN(CCOC)S(=O)(=O)c1ccc(C(=O)Nc2sc3c(c2C(N)=O)CCCCC3)cc1	-24%	-1%	?	-28%	-5	-2%
OC(c1ccccc1)(c1ccccc1)C1CCN(C(=S)NCCc2ccccc2)CC1	40µM*	-16%	?	?	?	?
CCOC(=O)C1CCCN(C(=O)c2ccc3ncsc3c2)C1 (stereo not given)	-2%	0%	-10%	-20%	-1	-7%
N#Cc1cnn(-c2ccc([N+](=O)[O-])cc2[N+](=O)[O-])c1N	-12%	-2%	18µM*	13µM*	34	-29%
CCOC(=O)C1=C(C)N(Cc2ccccc2)C(=O)NC1c1ccc(OC)cc1 (stereo not given)	-12%	0%	-20%	-17%	-16	16%
CC(C)COC(=O)N1CCCCC1c1cc(C(=O)NCc2ccc(F)cc2)no1 (stereo not given)	-19%	-6%	21µM*	?	-12	-20%
Cc1cc(=O)c2c(O)cc(O)c(C)c2o1	nt	nt	21µM*	?	nt	nt
O=C(NNC(=O)C1CC1)c1cc(Br)c(Br)s1	11%	14%	14%	-26%	-8	7%
CC(C)(C)c1nc(C(=O)NCc2cccnc2)n2ccccc12	56%	nt	nt	nt	nt	nt
Cc1ccc(S(=O)(=O)N(C)CC(=O)Nc2nnc(CC(C)C)s2)cc1	?	8%	5%	-29%	38	4%
CCOC(=O)c1c(-c2ccc(C)o2)csc1NC(=O)CN1CCOCC1	-12%	-12%	16µM*	16µM*	-8	-7%
CC1(NC(=O)c2cn(-c3cccc(Br)c3)nn2)CCS(=O)(=O)C1 (stereo not given)	28%	nt	nt	nt	nt	nt
COc1ccc(C(=O)N(C)C2CCCc3ccccc32)cc1OC1CCN(C(C)C)CC1 (stereo not given)	-1%	5%	?	21µM*	-1	15%
CC(C)=NNC(=O)COc1ccc(OCc2ccccc2)cc1	49%	nt	nt	nt	nt	nt

Screens as filed in PubChem BioAssay.
